Measurements from the supplement of paper PMC13380429.

System: Vero E6 infected with SARS-CoV-2
Experiment: inhibition of SARS-CoV-2 cytopathic effect; higher = more antiviral protection, active = above 15
Details: 48 h

Measured: inhibition of SARS-CoV-2 cytopathic effect

Nc1nc(N)c2nc(-c3cccc(O)c3)cnc2n1
inactive: 1 nM -0.93% | 8.33 nM -0.26% | 100 nM 0.04% | 833.33 nM -0.48% | 10000 nM -1.39%

O=C(O)CCC(=O)C(=O)O [2-oxoglutaric-acid]
inactive: 1 nM -3.15% | 8.33 nM -0.14% | 100 nM 1.87% | 833.33 nM 0.16% | 10000 nM -2.21%

CN1C[C@H](C(=O)N[C@]2(C)O[C@@]3(O)[C@@H]4CCCN4C(=O)[C@H](Cc4ccccc4)N3C2=O)C[C@@H]2c3cccc4[nH]cc(c34)C[C@H]21 [dihydroergotamine]
inactive: 1 nM 0.49% | 8.33 nM 0.5% | 100 nM 2.21% | 833.33 nM -0.8% | 10000 nM 2.88%

Cc1ccc(-c2nn(C(C)(C)CNC(=O)c3ncccc3C)c3ncnc(N)c23)cc1 [WEHI-345-analog]
inactive: 1 nM 0.48% | 8.33 nM 1.39% | 100 nM -0.26% | 833.33 nM 0.47% | 10000 nM -2.28%

C[C@]12CC[C@@H]3c4ccc(O)cc4CC[C@H]3[C@@H]1CCC2=O [estrone]
inactive: 1 nM 1.09% | 8.33 nM 1.93% | 100 nM -0.92% | 833.33 nM 0.5% | 10000 nM 2.53%

c1ccc(-c2oc3ncnc(NC[C@@H]4CCCO4)c3c2-c2ccccc2)cc1
inactive: 1 nM 0.95% | 8.33 nM 0.57% | 100 nM 0% | 833.33 nM 0.71% | 10000 nM 1.78%

CN[C@H]1C(=O)N[C@@H]2Cc3ccc(cc3)Oc3cc4cc(c3O[C@@H]3O[C@H](C(=O)O)[C@@H](O)[C@H](O)[C@H]3NC(=O)CCCCCCCCC(C)C)Oc3ccc(cc3Cl)[C@@H](O)[C@@H]3NC(=O)[C@H](NC(=O)[C@@H]4NC(=O)[C@@H](NC2=O)c2cc(cc(O)c2Cl)Oc2cc1ccc2O)c1ccc(O)c(c1)-c1c(O[C@H]2O[C@H](CO)[C@@H](O)[C@H](O)[C@@H]2O)cc(O)cc1[C@@H](C(=O)NCCCN(C)C)NC3=O [dalbavancin]
inactive: 1 nM -5.95% | 8.33 nM -0.74% | 100 nM -2.73% | 833.33 nM -0.14% | 10000 nM 1.46%

CC(=O)OCC(=O)[C@@]12OC(C)(C)O[C@@H]1C[C@H]1[C@@H]3C[C@H](F)C4=CC(=O)C=C[C@]4(C)[C@@]3(F)[C@@H](O)C[C@@]12C [fluocinonide]
inactive: 1 nM 0.75% | 8.33 nM -0.105% | 100 nM 0.48% | 833.33 nM 0.035% | 10000 nM -1.54%

NC[C@H]1O[C@H](O[C@H]2[C@H](O)[C@@H](O[C@H]3O[C@H](CO)[C@@H](O)[C@H](N)[C@H]3O)[C@H](N)C[C@@H]2N)[C@H](N)[C@@H](O)[C@@H]1O [bekanamycin]
inactive: 1 nM -0.6% | 8.33 nM -0.02% | 100 nM -0.32% | 833.33 nM 0% | 10000 nM -1.85%

Cc1cc(F)c(Nc2ncnc3cc(OCc4ccccc4)ccc23)cc1O
inactive: 1 nM -3.67% | 8.33 nM -0.24% | 100 nM -1.17% | 833.33 nM -2.03% | 10000 nM -1.32%

C[C@]12Cc3c[nH]nc3C[C@@H]1CC[C@@H]1[C@@H]2CC[C@@]2(C)[C@H]1CC[C@]2(C)O [stanozolol]
inactive: 1 nM -3.58% | 8.33 nM -5.17% | 100 nM -4.66% | 833.33 nM -3.19% | 10000 nM -5.61%

O=C(OCCN1CCOCC1)c1cccnc1Nc1cccc(C(F)(F)F)c1 [morniflumate]
inactive: 1 nM -1.61% | 8.33 nM -3.25% | 100 nM -3.87% | 833.33 nM -4.12% | 10000 nM -5.47%

CC(C)Cc1ccc([C@@H](C)C(=O)NCCO)cc1 (racemic) [mabuprofen]
inactive: 1 nM -1.95% | 8.33 nM -2.13% | 100 nM -0.66% | 833.33 nM -0.72% | 10000 nM -4.85%

COc1ccc(/C=C/CCCCOc2ccc(C(=O)c3cccc(C(=O)O)c3)cc2CCC(=O)O)cc1
inactive: 1 nM 2.26% | 8.33 nM 1.45% | 100 nM 0.3% | 833.33 nM -3.65% | 10000 nM -3.88%

CN1CC[C@@H](NC(=O)Nc2ccc(C#N)cc2)C[C@@H]1c1nc2ccccc2[nH]1 [glasdegib]
inactive: 1 nM 2.8% | 8.33 nM 1.32% | 100 nM 1.05% | 833.33 nM -0.41% | 10000 nM 1.71%
